Source: PubChem BioAssay AID686979 (National Center for Advancing Translational Sciences (NCATS), 2013)
Screen size: about 420,000 compounds; about 50,000 (12%) were called active. Inconclusive results (about 26%) are left out. Only a selection was taken, and actives are over-represented in it overall. Values without a mark were called inactive. Calls follow the shape of the dose curve; as a rule, active = well fitted inhibition curve with a large enough effect; inconclusive = small, poorly fitted or top-dose-only effect; inactive = flat fitted curve, though single readings scatter.

Assay: qHTS for Inhibitors of human tyrosyl-DNA phosphodiesterase 1 (TDP1): qHTS in cells in presence of CPT; also: nearly all actives have a fitted effect of over 55% in size
Settings: chicken DT40 Tdp1-/-;hTDP1 cells + 20 nM CPT, ATP luminescence, 48 h; series mostly up to 46.2 µM; activity change, negative = growth inhibition: at the top concentration
Outline: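 Chicken DT40 Tdp1-/- cells complemented with human TDP1, 400 cells/well, exposed to compounds plus 20 nM camptothecin for at least 48 h at 37 C; viability read as ATP content by CellTiter-Glo luminescence.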
% is scaled to controls: 0 for no effect and ±100 for the full control effect; potency is read from the fitted curve at half-maximal effect.

Compound | activity change, negative = growth inhibition [%] | Potency
COC(=O)c1ccc(COC(=O)c2cnc(Cl)c(Cl)c2)cc1 | 4.07 | 
CCOc1ncccc1C(=O)NNC(=O)c1cccc(S(=O)(=O)Nc2ccccc2OC)c1 | -0.192 | 
COCC(=O)Nc1c(C(=O)N2CCCC2)oc2ccccc12 | 18.4 | 
O=C1CSC(c2ccc(Cl)cc2)N1 (centres undefined) | -5.3 | 
CCn1ccnc1CNC(=O)CC1C(=O)NCCN1Cc1ccc(F)cc1Cl (centres undefined) | -1.8 | 
Cn1cc(CN2CCCCC2c2ccccn2)c(-c2ccc3c(c2)OCCO3)n1 (centres undefined) | -3.9 | 
c1cncc(-c2nnc3n2C2(CCCCC2)Cc2ccccc2-3)c1 | -13.9 | 
Cc1[nH]c2ccccc2c1C(=O)C(C)Sc1nnc(C2CC2)o1 (centres undefined) | -13.7 | 
O=c1[nH]cnc2c1c(-c1ccccc1)cn2-c1ccc(F)cc1 | -11.8 | 
O=C(Oc1ccc([N+](=O)[O-])cc1)c1ccc2ccccc2n1 | -16.8 | 
Cc1ccc(S(=O)(=O)N2CCC(C(=O)N3CCCCCCC3)CC2)cc1 |  | 20.6 µM (active)
Cc1ccccc1-c1nc(CS(=O)(=O)CC(=O)NC(C)c2ccccc2)c(C)o1 (centres undefined) |  | 16.4 µM (active)
CCc1ccc(CN(C)C(C)C(=O)Nc2ccc(S(=O)(=O)N3CCCC3)cc2)cc1 (centres undefined) |  | 18.4 µM (active)
Cc1ccc2cccc(NC(=O)C(C)Oc3ccc(C)c(C)c3)c2n1 (centres undefined) |  | 20.6 µM (active)
CCc1c(C)nc(SCC(=O)NC2CCCC2)[nH]c1=O | -2.07 | 
COc1ccc(S(=O)(=O)N2CCC(C(=O)NCCC(=O)Nc3ccccc3OC)CC2)cc1 | -19 | 
COc1cc(C2C(C(=O)c3cccs3)=C(O)C(=O)N2CCN2CCOCC2)ccc1OCCC(C)C (centres undefined) | 14.9 | 
O=C(CN1CCN(c2ncc(C(F)(F)F)cc2Cl)CC1)Nc1ccc2c(c1)OCO2 | -13.8 | 
COc1ccc(-c2nc(CS(=O)CC(=O)NCc3ccccn3)c(C)o2)cc1 (centres undefined) |  | 18.4 µM (active)
COc1ccc(C(=O)OCC(=O)Nc2cccc(C(C)=O)c2)cc1OC | -1.13 | 
O=C(NCCS(=O)(=O)N1CCN(c2ccc(F)cc2)CC1)c1ccccc1Br | -15 | 
CC=CCn1c(SCCCc2ccccc2)nc2c1c(=O)[nH]c(=O)n2C |  | 20.6 µM (active)

Compound | activity change, negative = growth inhibition [%] | Potency
COc1cc(CNC(=O)c2cc3n(n2)CCCN(Cc2cccc(F)c2)C3=O)cc(OC)c1OC |  | 16.4 µM (active)
NC1=NC(c2cc(F)cc(F)c2)n2c(nc3ccccc32)N1 (centres undefined) | 3.45 | 
CC(C)Cc1ccc(-c2cc3nc(NCc4cccc(Cl)c4)ccn3n2)cc1 |  | 20.6 µM (active)
Cc1cccc(C)c1NC1=NC(=S)N(c2ccc(N(C)C)cc2)C1(C)C | -23.1 | 
Cc1cc(C)cc(N)c1 | -11.1 | 
O=c1c2ccccc2ncn1CCCCOc1ccccc1F | -27.2 | 
COc1cccc(OCCCN2CCCCCC2)c1 | 7.79 | 
CC(=O)O[C@]1(C(C)=O)CC[C@H]2[C@@H]3CCC4=CC(=O)CC[C@]4(C)[C@@]3(F)[C@@H](O)C[C@@]21C | -16.5 | 
CCOC(=O)c1nc(C)n(-c2ccc(Cl)cc2Cl)n1 | -13 | 
CCC1CCCCN1C(=O)Cn1c(=O)n(CCCCCC(=O)NCc2ccccc2)c(=O)c2sccc21 (centres undefined) |  | 16.4 µM (active)
COc1ccccc1-n1c(-c2cc(-c3ccco3)[nH]n2)n[nH]c1=S | -13 | 
CCN(CC)CCCNC(=O)CCc1ccccc1 | 16.4 | 
CC(=O)c1cccc(NC(=O)CN2C(=O)c3cccnc3Oc3ccc(Cl)cc32)c1 |  | 18.4 µM (active)
S=C(Nc1ccc(Cl)cc1Cl)N1CCCC1 | 1.1 | 
COc1ccc(-n2c(C)cc(C(=O)CSc3nnc(-c4cccs4)o3)c2C)cc1 |  | 16.4 µM (active)
O=C(c1cc(C(=O)N2CCN(c3ccc(F)cc3)CC2)cc([N+](=O)[O-])c1)N1CCN(c2ccc(F)cc2)CC1 |  | 8.2 µM (active)
CCn1c(SCc2ccccc2)nc2cc(OC)c(OC)cc2c1=O | -16 | 
O=C(C[C@H]1C[C@@H]2c3cc(NC(=O)C4CCC4)ccc3O[C@@H]2[C@H](CO)O1)NC1CCCCC1 | 28.7 | 
COCCCNc1nc2c(-c3cccc(C(F)(F)F)c3)nnn2c2ccccc12 | -12 | 
O=C(Nc1cccc(C(F)(F)F)c1)c1cc(Br)cc(Br)c1O |  | 11.9 µM (active)
Cc1csc(NCC(=O)c2c[nH]c3ccccc23)n1 | 12.2 | 
CC1CN/C(=C\C(=O)c2ccc(Br)cc2)C(=O)N1 (centres undefined) | -28 | 

Compound | activity change, negative = growth inhibition [%] | Potency
O=C(Nc1nnc(Cc2ccc(Cl)cc2)s1)c1cccnc1 | 1.2 | 
CCSc1nnc2c(n1)OC(c1ccc(OCC(=O)O)cc1)Nc1ccccc1-2 (centres undefined) | -10 | 
CCNC(=O)CCc1nc(-c2ccc(C(C)(C)C)cc2)no1 |  | 16.4 µM (active)
CCCCn1c(=N)c(S(=O)(=O)c2ccccc2)cc2c(=O)n3cccc(C)c3nc21 | 0.133 | 
COc1cc(-c2nnc(NC(=O)C3=COCCO3)o2)cc(OC)c1OC | -0.0683 | 
Cc1nc(COc2cc3oc(=O)cc(C)c3cc2Cl)cs1 | 2.52 | 
Cc1csc(=O)n1CCC(=O)OCC(=O)NNC(=O)c1ccc(Br)cc1 | 3.49 | 
O=C(NCCOc1ccccc1Cl)C(=O)Nc1ccccc1 |  | 20.6 µM (active)
O=C(NCc1ccc(F)cc1)C1CCC(CNc2c(N3CCOCC3)c(=O)c2=O)CC1 (centres undefined) | 11.7 | 
COc1ccccc1NC(=O)C1=C(C)Nc2ncnn2C1c1ccc(C)o1 (centres undefined) | 0.297 | 
O=C(Cn1[nH]c(=O)c2ccccc2c1=O)Nc1cccc(-c2nnc3n2CCCCC3)c1 | 0.931 | 
Cc1cc(C)cc(NC(=O)COC(=O)c2cc(C)oc2C)c1 | -3.46 | 
Cc1nnc(NC(=O)c2ccc3nccnc3c2)s1 | -17.6 | 
CCc1cccc(C)c1NC(=O)COC(=O)CC1CCCC1 | 1.82 | 
COc1cccc(OCCn2c(-c3ccc(Br)cc3)nc3ccccc3c2=O)c1 | -9.2 | 
O=C(COc1cc(Cl)c(Cl)cc1Cl)NCCc1ccccn1 | 2.28 | 
O=[N+]([O-])c1ccc2[nH]c3c(c2c1)CCCC3O (centres undefined) | 2.97 | 
CC(=O)Nc1cccc(C(=O)OCC(=O)Nc2nnc(-c3ccccc3)o2)c1 | -1.76 | 
N/C(=N\OC(=O)Nc1ccccc1)c1ccno1 | -0.882 | 
CCN(CC(=O)Nc1cc(Cl)ccc1C)C(=O)CSCc1ccc(C)cc1 |  | 1.3 µM (active)
